A selection: hits, their analogues and other compounds. The true share with any hit is near 19%.
TDP1 cell noCPT – qHTS for Inhibitors of human tyrosyl-DNA phosphodiesterase 1 (TDP1): qHTS in cells in absence of CPT; 420,000 tested, 15% active; DT40 Tdp1-/- hTDP1 cells, no CPT, ATP luminescence, 48 h; Potency, µM (highest dose often 46.2 µM), most hits filed as inhibitors; further: nearly all actives have a fitted effect of over 55% in size
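Compound effects on proliferation are scored in DT40 Tdp1-/-;hTDP1 cells in the absence of CPT. ATP levels (CellTiter-Glo luminescence) are recorded after a ≥48 hr, 37 °C incubation.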
IL-1B inflam inh – inflammasome signaling inhibition, IL-1 beta readout | THP-1 LPS/ATP IL-1B secretion, AlphaLISA, 16 h; stronger effect = lower value | 360,000 tested, 4.7% active | activity change, % at 57.5 µM; in the data active means activity change below about -50%; inconclusive means mostly about -30% to -49%
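Secreted IL-1B measured by AlphaLISA bead assay after 16 h compound exposure of THP-1 cells; compounds (final up to 57.5 uM) added 1 h before LPS (250 ng/mL) and ATP (1.25 mM) stimulation; lower signal means less secretion.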
HT1080 IDH1KD tx – toxicity to HT-1080 IDH1 knockdown cells (counter line) | HT-1080 IDH1 knockdown viability, ATP luminescence, 48 h | Potency, µM (doses to about 46.1 µM), usual class: cytotoxic | 360,000 tested, 2% active | AID 686971
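In this qHTS, HT-1080 cells depleted of IDH1 are exposed for 48 h at 37 °C to compound titrations. Toxicity is scored from CellTiter-Glo luminescence, with DMSO as full viability and medium alone as none.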
HT1080-NT tox – kills 2HG-producing HT-1080-NT fibrosarcoma cells; AID 686970; 360,000 tested, 1.6% active; Potency, µM (series often up to 46.1 µM), usual class: cytotoxic; HT-1080-NT fibrosarcoma viability, CellTiter-Glo ATP luminescence, 48 h;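 further: NT is the 2HG producing partner of a matched IDH1 knockdown line; nearly all actives have a fitted effect of over 55% in size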
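Compounds were tested in concentration-response format on HT-1080-NT cells for 48 hours at 37 degrees C. Cell viability came from CellTiter-Glo luminescence; curves were classified by r2, response magnitude and activity.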
DT40 TDP1 CPT – growth inhibition of DT40 Tdp1-/-;hTDP1 cells with camptothecin (screen for TDP1 inhibitors). chicken DT40 Tdp1-/-;hTDP1 cells + 20 nM CPT, ATP luminescence, 48 h. AID 686979. Potency, µM (doses to about 46.2 µM), usual class: inhibitors. 420,000 tested, 12% active; further: nearly all actives have a fitted effect of over 55% in size
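Cell growth measured by CellTiter-Glo luminescence after a minimum 48 h, 37 C compound exposure with 20 nM CPT in Tdp1-knockout DT40 cells stably expressing hTDP1, seeded 400/well; qHTS titration format.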
Large screens that a line does not name were inactive. Unless noted, the call rests on the fitted dose curve; in most records, active means well fitted curve in the direction sought with a large enough effect; inconclusive means small, poorly fitted or top-dose-only effect, or another doubt; inactive means no such curve, though single readings can be large; an effect the other way counts as inactive or inconclusive.

CCOC(=O)c1ccc(NC(=O)c2c(NCc3ccc(OC)c(OC)c3OC)sc3c2CCC(C)C3)cc1 (stereo unspecified)	TDP1 cell noCPT 26µM, DT40 TDP1 CPT inconclusive (no result: IL-1B inflam inh, HT1080 IDH1KD tx, HT1080-NT tox)
Cc1cscc1-c1ccc(C(=O)Nc2c(C)cccc2C)o1	TDP1 cell noCPT 4.61µM, IL-1B inflam inh inconclusive, HT1080 IDH1KD tx inconclusive, DT40 TDP1 CPT 3.66µM
CCc1ccc(NC(=O)C(C)n2nc(C)c([N+](=O)[O-])c2C)cc1 (stereo unspecified)	none
CCOC(=O)[C@]12CCC=C1N(Cc1ccc(Cl)cc1Cl)C(=O)[C@H](CC(=O)NCc1ccc(C)o1)C2	TDP1 cell noCPT 18µM, HT1080 IDH1KD tx inconclusive, HT1080-NT tox inconclusive, DT40 TDP1 CPT inconclusive (no result: IL-1B inflam inh)
Cc1cc(/C=C2\SC(=O)NC2=O)c(C)n1-c1ccc(N(C)C)cc1	none
CCCCC(=O)NC(c1ccccc1Cl)c1ccc2cccnc2c1O (stereo unspecified)	TDP1 cell noCPT 6.5µM, HT1080 IDH1KD tx inconclusive, HT1080-NT tox inconclusive, DT40 TDP1 CPT 8.2µM
CCCCn1c(O)c2n(c1=O)Cc1ccccc1N=C2c1ccccc1	TDP1 cell noCPT inconclusive, DT40 TDP1 CPT inconclusive
CCOC(=O)N1CCN(c2nc(-c3ccccc3)c3ccccc3n2)CC1	TDP1 cell noCPT 26µM, HT1080-NT tox inconclusive
CC(C)NC(=O)C1CCN(C2CCN(C(=O)c3ccc4cccc(F)c4n3)CC2)CC1	none
Cc1c(O)ccc(/C=N/Nc2nc(-c3cccnc3)nc3ccccc23)c1O	TDP1 cell noCPT 3.66µM, HT1080 IDH1KD tx inconclusive, HT1080-NT tox 17.8µM, DT40 TDP1 CPT 5.17µM
Cc1nn(C)cc1C(C)NC(=O)c1cc(COc2c(F)cccc2F)on1 (stereo unspecified)	none
CC(=O)[C@@]1(O)CC[C@H]2[C@@H]3C=C(Cl)C4=CC(=O)CC[C@]4(C)[C@H]3CC[C@@]21C	DT40 TDP1 CPT inconclusive (no result: IL-1B inflam inh, HT1080 IDH1KD tx, HT1080-NT tox)
Cc1cc(C)nc(NC(=O)C(c2ccccc2)c2ccccc2)c1	TDP1 cell noCPT 15µM, DT40 TDP1 CPT inconclusive
COc1ccc(OC)c(S(=O)(=O)N2CCC(C(=O)NC3CCCC3)CC2)c1	none
COc1ccc(C/C(N)=N/n2cnnc2)cc1Cl	none
CCC1NC(=O)c2cc3ccccc3cc2-n2c1nc1ccc(F)cc1c2=O (stereo unspecified)	TDP1 cell noCPT 23µM, DT40 TDP1 CPT inconclusive
CCOCCn1c(SCc2ccc(F)cc2)nc2c1c(=O)[nH]c(=O)n2C	TDP1 cell noCPT inconclusive, DT40 TDP1 CPT inconclusive
O=C(CSc1ncccc1-c1nc2ccccc2[nH]1)NC1CC1	none
O=C(COC(=O)/C=C/c1cccc(Cl)c1)NC(=O)NCc1ccccc1	none
CCCC1CCC(c2ccc(/C(N)=N/O)cc2)CC1 (stereo unspecified)	TDP1 cell noCPT 14.6µM, IL-1B inflam inh inconclusive, DT40 TDP1 CPT inconclusive
CCSc1nc(COC(=O)NC)c(COC(=O)NC)n1C	TDP1 cell noCPT 5.2µM, DT40 TDP1 CPT 2.3µM
CCCCCC(=O)N1C[C@H](O)[C@@H](n2cc(-c3ccc(F)cc3)nn2)C[C@@H]1c1ccc(OC)cc1	TDP1 cell noCPT inconclusive, IL-1B inflam inh inconclusive, DT40 TDP1 CPT inconclusive
CCOC(=O)c1c(NC(=O)CSc2cn(CCNC(=O)c3ccc(OCC)cc3)c3ccccc23)sc2c1CCC2	none (no result: IL-1B inflam inh, HT1080 IDH1KD tx, HT1080-NT tox)
CC(=O)c1cccc(NC(c2ccc(F)cc2)c2nnc(-c3ccccc3)o2)c1 (stereo unspecified)	TDP1 cell noCPT 18.4µM, DT40 TDP1 CPT inconclusive (no result: IL-1B inflam inh, HT1080 IDH1KD tx, HT1080-NT tox)
O=S(=O)(Nc1ccc(-c2ccc(NS(=O)(=O)c3ccccc3)cc2)cc1)c1ccccc1	TDP1 cell noCPT 23µM, HT1080 IDH1KD tx inconclusive, HT1080-NT tox inconclusive, DT40 TDP1 CPT inconclusive
Nc1ccn([C@@H]2O[C@H](CNCc3cc(Br)ccc3OCc3ccccc3)[C@@H](O)[C@H]2O)c(=O)n1	none
N/C(=N\OC(=O)COc1ccc2ccccc2c1)c1ccncc1	TDP1 cell noCPT inconclusive, DT40 TDP1 CPT 21µM
COC(=O)c1cc2c(s1)-c1ccc(OC)cc1CC2	none
O=C(Nc1cccnc1)c1ccc(-c2ccc(Cl)cc2)o1	HT1080-NT tox inconclusive
CCNc1nc(NC(C)C)nc(N(C#N)CCOc2ccc(Cl)cc2Cl)n1	TDP1 cell noCPT inconclusive, DT40 TDP1 CPT inconclusive
c1ccc2c(C(c3nnnn3-c3ccc4c(c3)OCCO4)N3CCCCC3)ccnc2c1 (stereo unspecified)	TDP1 cell noCPT inconclusive, IL-1B inflam inh inconclusive, DT40 TDP1 CPT inconclusive
CCOC(=O)c1c(NC(=O)C(C)Sc2cn(CCNC(=O)c3ccc(OC)cc3)c3ccccc23)sc2c1CCC2 (stereo unspecified)	TDP1 cell noCPT inconclusive, DT40 TDP1 CPT 21µM (no result: IL-1B inflam inh, HT1080 IDH1KD tx, HT1080-NT tox)
CCOC(=O)c1nnc2c(-c3ccc(OC)cc3)c(C)nn2c1N	none (no result: IL-1B inflam inh, HT1080 IDH1KD tx, HT1080-NT tox)
C=COCCCNc1ncnc2sc(-c3ccccc3)cc12	TDP1 cell noCPT 15µM, DT40 TDP1 CPT 16µM
COc1ccc(C)c2sc(NC(=O)CCS(=O)(=O)c3ccccc3)nc12	TDP1 cell noCPT 16µM, IL-1B inflam inh -90, HT1080 IDH1KD tx inconclusive, DT40 TDP1 CPT 23µM
O=C(NCc1ccccc1F)C1CCCN(C(=O)NC2CCCCC2)C1 (stereo unspecified)	none
O=C(CSc1ccccc1C(=O)O)NCc1ccc(Cl)cc1	none
